The test system of experiment [1] is XIP peptide (Xip251-270) binding. Kind of experiment: XIP fragment 251-270 binding compounds – biochemical, small-molecule microarray, fluorescence 635/667 nm, 0.1 µg/mL protein, primary screen (AID 1182). Conditions: fluorescent protein binding, 635 nm, higher = more signal, called active from +8 up or from −8 down.
In another experiment the test system is XIP peptide (Xip251-270). Kind of experiment: compounds binding XIP fragment 251-270 – biochemical, small-molecule microarray, fluorescence 635/667 nm, 0.5 µg/mL protein, primary screen (AID 1183). To be noted: fluorescence 635 nm, higher = more signal.
Experiment [2] can be described thus: blood-stage malaria parasite viability loss – strain 3D7, DAPI fluorescence, 100 nL, primary screen (AID 1184).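 Note: parasites grown inside human red blood cells in medium with human serum.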 To be noted: P. falciparum 3D7 growth, 3 d, higher = more signal.
For experiment [3], the target named is Homeobox protein Hox-A13 (Mus musculus) (UniProt Q62424). Kind of experiment: disruptors of Hoxa13 oligonucleotide interaction – biochemical, fluorescence polarization, labeled oligonucleotide, primary screen (AID 1185). To be noted: Hoxa13:DNA binding, 15 min, higher = more signal, called active from +8 up or from −8 down. For orientation: Fluorescence polarisation rises when a labelled molecule tumbles more slowly, as on binding a larger partner.

Experiment [4] can be described thus: blockers of DNA damage checkpoint Chk1 activation – imaging, HeLa, hydroxyurea, phospho-Chk1 antibody, percent positive cells, primary screen (AID 1186). To be noted: hydroxyurea-induced phospho-Chk1 immunofluorescence imaging, higher = more signal.
Experiment [5] is described as follows: blockers of DNA damage checkpoint Chk1 activation – imaging, HeLa, hydroxyurea, phospho-Chk1 nuclear intensity, primary screen (AID 1187). To be noted: hydroxyurea-induced phospho-Chk1 immunofluorescence imaging, higher = more signal.

The structures appear in SMILES notation. The source made the active and inactive calls. Unless noted, the rule behind the calls is not given here.

Sequence of Homeobox protein Hox-A13 (Mus musculus) (Q62424 whole entry, looked up): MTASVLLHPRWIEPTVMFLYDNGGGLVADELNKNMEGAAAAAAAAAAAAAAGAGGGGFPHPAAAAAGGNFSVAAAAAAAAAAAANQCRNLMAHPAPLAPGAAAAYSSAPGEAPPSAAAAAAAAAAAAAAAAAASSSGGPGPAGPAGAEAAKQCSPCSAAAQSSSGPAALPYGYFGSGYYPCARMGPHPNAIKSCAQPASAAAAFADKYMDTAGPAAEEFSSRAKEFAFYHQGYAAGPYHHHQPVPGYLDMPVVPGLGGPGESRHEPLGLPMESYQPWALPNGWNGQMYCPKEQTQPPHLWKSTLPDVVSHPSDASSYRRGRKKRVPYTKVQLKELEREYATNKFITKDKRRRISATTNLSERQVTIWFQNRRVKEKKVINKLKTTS

Regarding `CCCNC(=O)[C@@H]1c2ccccc2C(=O)N(Cc2ccccc2Cl)[C@H]1c1ccc(CO)cc1`, the composite z-score was -0.101 (inactive) in experiment [1] and 0.799 in the experiment with XIP peptide (Xip251-270). In addition, the z-score is -0.994 in experiment [2], -2.59 (inactive) in experiment [3], -0.258 (inactive) in experiment [4] and -0.142 (inactive) in experiment [5].

Regarding `C=C(/C(=C/C[C@@H](OC(=O)c1ccncc1)c1ccc(OCCO)cc1)c1cnc2ccccc2c1)C(C)C`, the composite z-score in experiment [1] was -0.214 (inactive); in the experiment on XIP peptide (Xip251-270), 0.565. Also, the z-score in experiment [2] is -2.84; in experiment [3], -5.46 (inactive); in experiment [4] it was -0.452 (inactive); in experiment [5], -0.051 (inactive).

On to `CCCCCCc1nc(CCCc2cc3c(c(CCCCCC)n2)[Si](C(C)C)(C(C)C)O[C@H]3c2ccccc2)cc2c1[Si](C(C)C)(C(C)C)O[C@H]2c1ccccc1`, for which the composite z-score was 0.285 (inactive) in experiment [1] and -0.307 in the experiment on XIP peptide (Xip251-270). Moreover, the z-score in experiment [2] was -0.607; in experiment [3], -2.79 (inactive); in experiment [4] it was -0.0972 (inactive); in experiment [5] it was -0.202 (inactive).

For `CCCC[C@H]1OB(O)C[C@H]2C1=C(C)C[C@H]1C(=O)N(C)C(=O)[C@H]12`, the composite z-score was 0.756 (inactive) in experiment [1] and 0.608 in the experiment with XIP peptide (Xip251-270). For the same compound, the z-score was 2.46 in experiment [2], -9.92 (active) in experiment [3], 0.327 (inactive) in experiment [4] and 0.547 (inactive) in experiment [5].

Consider `C=C(/C(=C/C[C@H](OC(C)=O)c1ccc(OCCO)cc1)c1cnc2ccccc2c1)C(C)C`, for which the composite z-score in experiment [1] was -0.18 (inactive); with XIP peptide (Xip251-270), 0.605. Also, the z-score in experiment [2] was -2.99; in experiment [3], -4.31 (inactive); in experiment [4], -0.319 (inactive); in experiment [5] it was -0.38 (inactive).

In the case of `CC(C)(C)N1CC=CC23O[C@@H]4C=CCCOC(=O)C4[C@H]2C(=O)N(CCCCCO)[C@@H]3C1=O` (stereo partly specified), the composite z-score in experiment [1] was 0.615 (inactive); with XIP peptide (Xip251-270), 0.12. The z-score in experiment [2] was 0.519; in experiment [3] it was -4.56 (inactive); in experiment [4] it was -1.05 (inactive); in experiment [5], -1.13 (inactive).

`C=CCOC(=O)[C@H]1[C@@H]2C(=O)O[C@@H](c3ccccc3)[C@@H](c3ccccc3)N2[C@@H](c2ccc(OCCOC(=O)[C@H]3C[C@H]4C(=O)N[C@@H](Cc5ccccc5)C(=O)N4[C@H]3c3ccc(O)cc3)cc2)[C@]12C(=O)Nc1ccccc12`: the composite z-score was 2.32 (inactive) in experiment [1] and 0.823 in the experiment on XIP peptide (Xip251-270). Further, the z-score was -1.62 in experiment [2], 1.08 (inactive) in experiment [3], 0.464 (inactive) in experiment [4] and 0.685 (inactive) in experiment [5].

Regarding `C=C(COC)/C(=C/C[C@H](OC(=O)c1ccncc1)c1ccc(CO)o1)c1cc(C(=O)OC)ccc1OC`, the composite z-score in experiment [1] is -0.222 (inactive); in the experiment on XIP peptide (Xip251-270), 0.483. For the same compound, the z-score was 0.215 in experiment [2], -5.06 (inactive) in experiment [3], -0.35 (inactive) in experiment [4] and -0.437 (inactive) in experiment [5].

For the compound `CC(C)NC(=O)[C@@]1(C)c2ccccc2C(=O)N(Cc2cc(F)cc(C(F)(F)F)c2)[C@H]1c1ccc(CO)cc1`, the composite z-score in experiment [1] is 1.06 (inactive); in the experiment with XIP peptide (Xip251-270), 0.863. Further, the z-score in experiment [2] was 0.281; in experiment [3], -3.73 (inactive); in experiment [4], 0.0123 (inactive); in experiment [5] it was -0.37 (inactive).

Turning to `COc1ccc([Si](C)(C)[C@H]2[C@H](CC(=O)N3CCC[C@H]3CO)O[C@@]3(C(=O)N(Cc4cccc(N5C(=O)COc6ccccc65)c4)c4ccccc43)[C@@H]2C)cc1`, the composite z-score is 0.422 (inactive) in experiment [1] and 0.74 in the experiment on XIP peptide (Xip251-270). Besides, the z-score in experiment [2] was -1.56; in experiment [3], -3.12 (inactive); in experiment [4], 0.0942 (inactive); in experiment [5], 0.728 (inactive).

For the compound `CS(=O)(=O)CCOC(=O)C1=CC(CCCO)=CC(c2cccs2)N(Cc2cccc(OC(F)(F)F)c2)C=C1C(=O)OCCS(C)(=O)=O` (stereo unspecified), the composite z-score is 1.17 (inactive) in experiment [1] and -0.0502 with XIP peptide (Xip251-270). Besides, the z-score in experiment [2] was -2.99; in experiment [3], -4.22 (inactive); in experiment [4], 0.724 (inactive); in experiment [5], 0.918 (inactive).

Turning to `CCCC=C(CCC)[C@@H](NC(=O)c1ccc(-c2ccccc2)cc1)c1ccc(C(=O)OC)cc1`, the composite z-score in experiment [1] is -0.144 (inactive); in the experiment on XIP peptide (Xip251-270), 0.0922. Moreover, the z-score in experiment [2] was 0.208; in experiment [3], -0.539 (inactive); in experiment [4], 0.125 (inactive); in experiment [5] it was -0.115 (inactive).

As to `COCCCNC(=O)[C@]1(Cc2ccccc2)N=C(c2ccc(OCCCO)cc2)O[C@@H]1c1ccccc1`, the results for the composite z-score (in experiment [1]; with XIP peptide (Xip251-270)) were 2.03 (inactive) and 0.825, respectively. The z-score in experiment [2] is -2.17; in experiment [3], -4.76 (inactive); in experiment [4], -0.117 (inactive); in experiment [5], -0.0405 (inactive).

As to `CCOc1ccc(N2C(=O)/C(=C/C=C/c3ccccc3OC)S(=O)(=O)C2c2cccc([N+](=O)[O-])c2)cc1` (stereo unspecified), the composite z-score in experiment [1] is -0.735 (inactive); with XIP peptide (Xip251-270) it was -0.299. Besides, the z-score in experiment [2] was 0.418; in experiment [3], 1.37 (inactive); in experiment [4], -0.322 (inactive); in experiment [5], -0.16 (inactive).

Turning to `COC(=O)[C@@]1(Cc2ccccc2)[C@H]2c3cc(C(=O)N4CCCC4)n(Cc4ccccn4)c3C[C@H]2CN1C(=O)c1ccccc1`, the composite z-score in experiment [1] was 0.766 (inactive); in the experiment with XIP peptide (Xip251-270), 0.91. Besides, the z-score is -1.5 in experiment [2], -6.05 (inactive) in experiment [3], -0.161 (inactive) in experiment [4] and -0.295 (inactive) in experiment [5].

In the case of `CO[C@H]1O[C@H](CO)[C@@H](OC(=O)Nc2ccc(C#N)cc2)[C@H](OC(=O)c2cc3ccccc3[nH]2)[C@H]1OC(=O)c1cc2ccccc2[nH]1`, the composite z-score in experiment [1] was 2.37 (inactive); with XIP peptide (Xip251-270), 0.875. In addition, the z-score in experiment [2] is -1.96; in experiment [3], -2.26 (inactive); in experiment [4] it was -0.487 (inactive); in experiment [5], -0.52 (inactive).

Consider `Cc1ccc(S[C@]2(C(=O)NCC(F)(F)F)CC(=O)N(Cc3ccccc3Cl)[C@@H]2c2ccc(CO)cc2I)cc1`, for which the composite z-score in experiment [1] is 0.292 (inactive); with XIP peptide (Xip251-270), 0.426. Besides, the z-score in experiment [2] is 0.115; in experiment [3], -2.61 (inactive); in experiment [4], 0.395 (inactive); in experiment [5], 0.92 (inactive).

Regarding `CCOC(=O)C1=CC[C@H]2C(=O)N(CC)C(=O)[C@@H]12`, the composite z-score in experiment [1] is 0.223 (inactive); in the experiment with XIP peptide (Xip251-270) it was 0.343. The z-score in experiment [2] is -0.239; in experiment [3] it was -2.15 (inactive); in experiment [4], 0.379 (inactive); in experiment [5] it was -0.0238 (inactive).

Take `C#C[C@@H]1Oc2ccccc2S(=O)(=O)N2CCC[C@H]12`: the figures for the composite z-score (in experiment [1]; in the experiment on XIP peptide (Xip251-270)) were -0.037 (inactive) and -0.149, respectively. Further, the z-score is -0.0728 in experiment [2], -0.61 (inactive) in experiment [3], 0.723 (inactive) in experiment [4] and 0.595 (inactive) in experiment [5].

Take `COCCCNC(=O)[C@]1(CCC(=O)OC(C)(C)C)N=C(c2ccc(OCCCO)cc2)O[C@@H]1c1ccccc1N=[N+]=[N-]`: the composite z-score in experiment [1] is 0.448 (inactive); in the experiment on XIP peptide (Xip251-270) it was 0.764. In addition, the z-score in experiment [2] was -1.75; in experiment [3] it was -4.03 (inactive); in experiment [4], -0.437 (inactive); in experiment [5], -0.234 (inactive).

`CC(C)N1CC=CC23O[C@@H]4C=CCCOC(=O)C4[C@H]2C(=O)N(CCCCCCO)[C@@H]3C1=O` (stereo partly specified): the composite z-score in experiment [1] is -0.543 (inactive); with XIP peptide (Xip251-270) it was 0.645. The z-score is 0.0012 in experiment [2], -2.29 (inactive) in experiment [3], -0.478 (inactive) in experiment [4] and -0.286 (inactive) in experiment [5].

Regarding `CN1C(=O)C2C=CC(C(O)C(c3ccccc3)c3ccccc3)N(NC(=O)OC(C)(C)C)C2C1=O` (stereo unspecified), the composite z-score in experiment [1] is 3.1 (inactive); in the experiment with XIP peptide (Xip251-270), 0.752. Besides, the z-score was 0.617 in experiment [2], -4.08 (inactive) in experiment [3], 0.242 (inactive) in experiment [4] and -0.158 (inactive) in experiment [5].

As to `NCCCCCNC(=O)[C@@H]1C[C@@H]2C(=O)N3CCC[C@H]3C(=O)N2[C@@H]1c1cccc(OCCO)c1`, the composite z-score in experiment [1] is 0.536 (inactive); in the experiment with XIP peptide (Xip251-270), -0.0496. The z-score in experiment [2] is 0.398; in experiment [3], -3.71 (inactive); in experiment [4], 0.0592 (inactive); in experiment [5], 0.182 (inactive).

Take `COCCOC(=O)N1C(=O)[C@@]2(c3cc(C#CC4(O)CCCCCC4)ccc31)[C@H](C(=O)N1CCN(c3ncccn3)CC1)[C@H]1C(=O)O[C@H](c3ccccc3)[C@H](c3ccccc3)N1[C@@H]2c1ccc(OCCO)cc1`: the composite z-score was -0.128 (inactive) in experiment [1] and 0.835 in the experiment with XIP peptide (Xip251-270). Also, the z-score is -2.34 in experiment [2], 0.821 (inactive) in experiment [3], 0.124 (inactive) in experiment [4] and 0.204 (inactive) in experiment [5].

For `CN1C(=O)C2C(C1=O)C1C=C(CCCO)C2C(c2ccc(CN3CCCC3)cc2)N1C` (stereo unspecified), the composite z-score in experiment [1] was 0.413 (inactive); in the experiment on XIP peptide (Xip251-270), -0.598. For the same compound, the z-score in experiment [2] was -1.27; in experiment [3] it was -7.16 (inactive); in experiment [4], -0.0348 (inactive); in experiment [5], 0.185 (inactive).

Regarding `CCOC(=O)C1=CCC(c2cc3ccccc3[nH]2)NC1` (stereo unspecified), the composite z-score is -0.0143 (inactive) in experiment [1] and -0.753 with XIP peptide (Xip251-270). In addition, the z-score in experiment [2] was -0.501; in experiment [3] it was -1.51 (inactive); in experiment [4], 0.437 (inactive); in experiment [5], -0.151 (inactive).
